3 molecules from PubChem BioAssay AID720564 (Broad Institute, 2013) can be followed below.

The other results are listed elsewhere or left out. Calls of active or inactive are those of the source.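 How the source made its calls: active means luminescence drop, with half-maximal potency fitted within twice the sample's top valid dose (cut at about 70 µM in these data); inactive means the rest, including signal moving the wrong way.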

A short description of this test: AlphaScreen signal interference by compounds, dose response, artefact control for ARNT/TACC3 disruptor project, biochemical, dual-tagged ARNT, dry powder (AID 720564). As to conditions: Dual-tagged His-ARNT PASB-GST AlphaScreen artifact counter-screen. A general note: Bead proximity is the source of the signal in Alpha formats.

One may read the AC50 as the concentration giving half of the maximal activity seen. As to `O=C(CSc1ccc(-c2ccccn2)nn1)Nc1ccccc1`, the AC50 was 15.3 µM (active). In the case of `COc1ccc(-c2nnc(NC(=O)c3ccc(S(=O)(=O)N4CCC(C)CC4)cc3)o2)cc1`, the concentration at half-maximal activity (AC50) was 67.7 µM (active). Then `CCCCC(=O)NC(c1ccco1)c1ccc2cccnc2c1O` (stereo not drawn), with 13.8 µM (active).
